# Compound activity: PubChem BioAssay, several laboratories
# Only a selection was taken, and hits are over-represented in it overall.
# GluA2 TARP mod – modulators of AMPA receptor GluA2-stargazin complexes; HEK293 GluA2+stargazin, membrane potential dye (FDSS), glutamate EC50; hits were called plate by plate, in both directions; calls only at 30 µM; 3.5% of 40,000 active;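 active = any of four per-well response measures lying three or more SD from its plate-wide compound average, in either direction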
# GIRK2 act – Activators of human GIRK2-containing channels. P48051. HEK293 GIRK2/NPY4 cells, thallium flux fluorescence. activation (% efficacy), % for hits at 37.5 µM. 34,000 tested, under 10 active. AID 1259324;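 active = primary screen hit, no activity in plain HEK293 cells, and in GIRK2-only cells above 5% efficacy rising with concentration; inactive = the rest, including fluorescent compounds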;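 also: efficacy is normalized control-subtracted fluorescence 15 s after thallium addition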
# * marks the source's active call; other numbers are inactive results; i = inactive; nt = not tested or not shown; + = active, no number.
SMILES,GluA2 TARP mod,GIRK2 act
Cc1ccc(CC(=O)Nc2nnc(-c3ccc(C)c(C)c3)o2)c(C)c1,i,i
COc1cc(C(=O)Nc2nnc(CCS(=O)(=O)c3ccccc3)o2)cc(OC)c1OC,i,i
Cc1cc(C)c2sc(N(CCCN(C)C)C(=O)c3ccn(C)n3)nc2c1,+,i
COc1cccc(NC(=O)NCC2(c3cccs3)CC2)c1,+,i
O=C1CC(c2nc3ccccc3n2Cc2c(F)cccc2Cl)CN1Cc1ccccc1 (configuration not stated),+,nt
COc1cc(/C=C/c2ccc3cccc(O)c3n2)ccc1O,+,nt
Cc1ccccc1NC(=O)N1CCC(Cn2c(COc3ccccc3)nc3ccccc32)CC1,i,i
O=C(Nc1ccccc1)C(=O)Nc1ccc([N+](=O)[O-])cc1,i,nt
C=C(C)CN1CCN(c2cc(C)nc3c(-c4ccccc4OC)c(C)nn23)CC1,i,i
O=C(NCc1n[nH]c(=O)c2ccccc12)c1cc(=O)c2ccccc2o1,+,i
O=C(c1cc2ccccc2o1)N1CCC(CNS(=O)(=O)c2ccc3c(c2)OCCO3)CC1,i,i
CCOC(=O)c1ccccc1NC(=O)CSc1c(C)cnc2c1c(=O)n(C)c(=O)n2C,i,i
O=C(Nc1nnc(-c2ccc(Br)s2)o1)c1ccc(Cl)s1,+,i
Cc1ccccc1CC(=O)NCCn1nc(-c2cccs2)ccc1=O,+,i
CCCOc1ccc(S(=O)(=O)N2CCN(C)CC2)cc1,nt,i
COc1ccccc1-c1cnn2c(Nc3ccccc3)cc(C)nc12,i,i
O=C(NCC1CCN(C(=O)Nc2ccc(F)cc2)CC1)c1ccsc1,i,i
COC(=O)c1ccc2c(=O)n(CCC(=O)N3CCOCC3)c(=S)[nH]c2c1,+,i
CCOC(=O)c1c(C(C)(C)C)oc2ccc(OC(=O)N3CCOCC3)cc12,i,nt
O=C(CCCS(=O)(=O)c1ccccc1)Nc1nc2ccccc2s1,i,i
O=c1ccc(-c2cccs2)nn1CCCNS(=O)(=O)c1ccc(Cl)c(Cl)c1,i,i
COc1cccc(CCNC(=O)Cc2cc(-c3ccc4c(c3)OCO4)on2)c1,i,i
CC(=O)NCCc1nc2ccccc2n1CCCOc1cc(C)ccc1C(C)C,+,i
CN(C)c1cccc(C(=O)NCC2CCN(C(=O)NC(C)(C)C)CC2)c1,i,i
Cc1ccc(N2CCN(S(=O)(=O)c3ccc(C)c(C)c3)CC2)c(C)c1,i,nt
SMILES,GluA2 TARP mod,GIRK2 act
COc1ccc(CCS(=O)(=O)NCC2CCN(Cc3cccs3)CC2)cc1,nt,i
O=[N+]([O-])c1ccc(S(=O)(=O)NCC2COC3(CCCCC3)O2)cc1 (configuration not stated),i,i
CC(C)N1CCc2c(sc(NC(=O)c3ccc(Cl)s3)c2-c2nc3ccccc3s2)C1,+,nt
N#CC1(C(=O)NCc2nc(-c3ccccc3)no2)CC1,nt,i
COc1cccc(OCC(=O)NCC(C)(O)c2ccc(-c3ccccc3)cc2)c1 (configuration not stated),+,i
CC1=NN(c2ccccc2)C(=O)C1C(=O)c1cccc(F)c1 (configuration not stated),+,i
O=C(NCc1ccsc1)c1ccc2c(c1)OCO2,i,i
COc1cc(NC(=O)c2ccccc2C)ccc1NC(=O)C(C)C,i,nt
Cc1cc(C(=O)NCC(c2cccs2)N(C)C)no1 (configuration not stated),i,i
Cc1cc(NC(=O)C(=O)NCC2CCN(C(C)C)CC2)c2ccccc2n1,+,i
Cc1nc(NCCc2ccccc2)nc(N2CCCC2)c1[N+](=O)[O-],i,i
Cc1ccc(S(=O)(=O)NCCn2nc(C)c(Cl)c2C)c(C)c1,+,i
CCCCOc1cccc2c1CCN(Cc1cccc(C)c1)C2=O,i,nt
C=CCN1CC(c2nc3ccccc3n2Cc2cccc(C)c2)CC1=O (configuration not stated),+,nt
COc1ccc(Nc2nc(C)c([N+](=O)[O-])c(N3CCCC3)n2)c(OC)c1,i,i
CCN1CCN(C(=O)CCn2c(=S)[nH]c3ccccc3c2=O)CC1,i,nt
COc1ccc(-c2nnc(NC(=O)c3cc(Cl)sc3Cl)o2)cc1OC,i,i
CCN(CC)C(=O)CSc1nc2c(-c3ccccc3)c[nH]c2c(=O)n1Cc1cccc(OC)c1,nt,i
